Consider 10 compounds from the supplement of paper PMC9694430.

Each structure is given as a SMILES string. Structures can show the parent of a compound that is named as a salt.

What all share (test): thermal shift delta Tm vs DMSO control; higher = stronger stabilization (binding)
What all share (conditions): 12.5 µM; protein concentration 2 µM

For one experiment, the system named is LOC_OS02G45750-cb003. The method in brief:
(§1)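 Thermal shift values come from differential scanning fluorimetry on purified rice kinase domains made in E. coli, with melting temperatures obtained from Boltzmann fits. Samples of 19.5 μl held 2 μM kinase, 100 mM potassium phosphate pH 7.5, 150 mM NaCl, 10% glycerol, 5 × SYPRO Orange and compound in DMSO, and were heated from 25°C to 95°C at 0.05°C/s. Each shift is a triplicate mean relative to the DMSO-only protein sample.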

Another experiment deals with LOC_OS02G54510-cb004. In a few lines:
as §1

The subject of another experiment is LOC_OS03G04050-cb001. In a few lines: as §1
For a further experiment, the system named is LOC_OS03G12390-cb001. The method in brief:
as §1

For a further experiment, the system named is LOC_OS03G27990-cb004. In a few lines:
as §1

The test system of another experiment is LOC_OS03G50450-cb001. The method in brief:
as §1

In the next experiment the test system is LOC_OS03G50810-cb003. The method in brief: as §1
The test system of another experiment is LOC_OS04G35114-cb001. The method in brief: as §1
Another experiment relates to T1, LOC_OS04G38480-cb003.
T1 sequence (whole entry): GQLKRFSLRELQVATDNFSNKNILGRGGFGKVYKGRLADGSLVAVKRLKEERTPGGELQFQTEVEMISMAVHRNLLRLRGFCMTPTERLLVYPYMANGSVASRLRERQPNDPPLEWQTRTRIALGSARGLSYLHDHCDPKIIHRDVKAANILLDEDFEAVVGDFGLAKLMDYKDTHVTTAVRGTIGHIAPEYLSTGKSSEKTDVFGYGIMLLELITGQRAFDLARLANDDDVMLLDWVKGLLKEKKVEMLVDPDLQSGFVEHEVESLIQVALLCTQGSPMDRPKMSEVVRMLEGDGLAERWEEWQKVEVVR
In a few lines: as §1

Another experiment deals with T2, LOC_OS04G41100-cb001.
T2 sequence (whole entry): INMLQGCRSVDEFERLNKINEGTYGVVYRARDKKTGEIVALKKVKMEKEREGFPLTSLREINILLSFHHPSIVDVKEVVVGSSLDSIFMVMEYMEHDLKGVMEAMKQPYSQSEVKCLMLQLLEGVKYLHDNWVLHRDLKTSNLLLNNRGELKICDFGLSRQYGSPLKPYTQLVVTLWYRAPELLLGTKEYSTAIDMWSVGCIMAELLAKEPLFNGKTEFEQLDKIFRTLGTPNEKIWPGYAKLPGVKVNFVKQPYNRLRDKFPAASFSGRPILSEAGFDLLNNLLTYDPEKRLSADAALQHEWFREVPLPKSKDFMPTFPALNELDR
The method in brief: as §1
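Also: purified Escherichia coli-expressed rice kinase domain construct.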

`CCn1c(-c2nonc2N)nc2c(C#CC(C)(C)O)ncc(OC[C@H]3CCCNC3)c21`: the “thermal shift delta Tm” value in the experiment on LOC_OS02G45750-cb003 was 0.16 °C; in the experiment with LOC_OS02G54510-cb004, -0.17 °C; in the experiment with LOC_OS03G04050-cb001 it was 0.51 °C; in the experiment with LOC_OS03G12390-cb001, -0.08 °C; in the experiment with LOC_OS03G27990-cb004, 0.32 °C; in the experiment with LOC_OS03G50450-cb001 it was 0.05 °C. For the same compound, the “thermal shift delta Tm” value was found to be 0.05 °C in the experiment on LOC_OS03G50810-cb003, 0.41 °C in the experiment on LOC_OS04G35114-cb001, 0.66 °C in the experiment with LOC_OS04G38480-cb003 and 1.1 °C in the experiment with LOC_OS04G41100-cb001.

Consider `C[S+]([O-])c1ccc(-c2nc(-c3ccc(F)cc3)c(-c3ccncc3)[nH]2)cc1` (stereo not given), for which the “thermal shift delta Tm” value with LOC_OS02G45750-cb003 worked out at 1.21 °C; in the experiment with LOC_OS02G54510-cb004, 0.81 °C; with LOC_OS03G04050-cb001 it was 1.08 °C; with LOC_OS03G12390-cb001, 0.78 °C; with LOC_OS03G27990-cb004, 0.58 °C; in the experiment on LOC_OS03G50450-cb001, 0.08 °C. The “thermal shift delta Tm” value in the experiment with LOC_OS03G50810-cb003 was 0.32 °C; with LOC_OS04G35114-cb001, 1.35 °C; with LOC_OS04G38480-cb003, 1.26 °C; in the experiment on LOC_OS04G41100-cb001, 1.23 °C.

Regarding `Cc1ccc(NC(=O)c2cccc(N(C)C)c2)cc1NC(=O)c1ccc(O)cc1`, the “thermal shift delta Tm” value in the experiment on LOC_OS02G45750-cb003 turned out to be 0.7 °C; in the experiment with LOC_OS02G54510-cb004, 0.45 °C; in the experiment on LOC_OS03G04050-cb001, 0.56 °C; with LOC_OS03G12390-cb001 it was 0.34 °C; with LOC_OS03G27990-cb004, 0.26 °C; with LOC_OS03G50450-cb001 it was 0.28 °C. Besides, the “thermal shift delta Tm” value in the experiment with LOC_OS03G50810-cb003 was 0.7 °C; in the experiment on LOC_OS04G35114-cb001, 0.46 °C; in the experiment on LOC_OS04G38480-cb003 it was 0.87 °C; in the experiment with LOC_OS04G41100-cb001 it was 0.23 °C.

As for `O=C(NOC[C@H](O)CO)c1ccc(F)c(F)c1Nc1ccc(I)cc1F`, the “thermal shift delta Tm” value worked out at 0.77 °C with LOC_OS02G45750-cb003; 0.16 °C in the experiment on LOC_OS02G54510-cb004; 0.43 °C with LOC_OS03G04050-cb001; 0.47 °C with LOC_OS03G12390-cb001; 0.21 °C in the experiment on LOC_OS03G27990-cb004; 0.26 °C in the experiment with LOC_OS03G50450-cb001. Further, the “thermal shift delta Tm” value in the experiment with LOC_OS03G50810-cb003 is 0.28 °C; with LOC_OS04G35114-cb001, -0.05 °C; with LOC_OS04G38480-cb003, 0.76 °C; in the experiment with LOC_OS04G41100-cb001, 0.78 °C.

As to `COc1cccc2cc(-c3nc([C@H]4CC[C@H](C(=O)O)CC4)n4ncnc(N)c34)[nH]c12`, the “thermal shift delta Tm” value with LOC_OS02G45750-cb003 turned out to be 0.26 °C; with LOC_OS02G54510-cb004, 0.38 °C; in the experiment with LOC_OS03G04050-cb001, 0.31 °C; in the experiment with LOC_OS03G12390-cb001, 0.34 °C; in the experiment on LOC_OS03G27990-cb004 it was 0.03 °C; in the experiment on LOC_OS03G50450-cb001, 0.32 °C. Besides, the “thermal shift delta Tm” value in the experiment with LOC_OS03G50810-cb003 came to 0.58 °C; in the experiment with LOC_OS04G35114-cb001, 3.43 °C; with LOC_OS04G38480-cb003, 0.98 °C; with LOC_OS04G41100-cb001, 0.32 °C.

As for `CN1C(=O)[C@@H](NC(=O)c2n[nH]c(Cc3ccccc3)n2)COc2ccccc21`, the “thermal shift delta Tm” value was 0.85 °C in the experiment on LOC_OS02G45750-cb003; -0.02 °C with LOC_OS02G54510-cb004; 0.45 °C in the experiment on LOC_OS03G04050-cb001; 0.81 °C in the experiment with LOC_OS03G12390-cb001; 0.38 °C in the experiment with LOC_OS03G27990-cb004; 0.66 °C with LOC_OS03G50450-cb001. In addition, the “thermal shift delta Tm” value with LOC_OS03G50810-cb003 is 0.57 °C; with LOC_OS04G35114-cb001, -0.51 °C; with LOC_OS04G38480-cb003 it was 2 °C; with LOC_OS04G41100-cb001 it was 0.34 °C.

Consider `COc1cc2ccc(=O)oc2cc1O` [Scopoletin], for which the “thermal shift delta Tm” value worked out at 0.7 °C in the experiment with LOC_OS02G45750-cb003; 0.13 °C with LOC_OS02G54510-cb004; 0.44 °C in the experiment with LOC_OS03G04050-cb001; 0.02 °C in the experiment with LOC_OS03G12390-cb001; 0.3 °C in the experiment on LOC_OS03G27990-cb004; 0.69 °C in the experiment with LOC_OS03G50450-cb001. The “thermal shift delta Tm” value in the experiment on LOC_OS03G50810-cb003 is 0.22 °C; in the experiment on LOC_OS04G35114-cb001, 0.41 °C; in the experiment with LOC_OS04G38480-cb003, 0.05 °C; in the experiment on LOC_OS04G41100-cb001 it was 0.47 °C.

In the case of `COc1c(C)c(C(=O)c2ccc(N)c(C(=O)O)c2)n2ccccc12`, the “thermal shift delta Tm” value was 0.38 °C in the experiment with LOC_OS02G45750-cb003; 0.3 °C in the experiment with LOC_OS02G54510-cb004; 0.46 °C in the experiment with LOC_OS03G04050-cb001; -0.07 °C with LOC_OS03G12390-cb001; 0.21 °C with LOC_OS03G27990-cb004; 0.58 °C with LOC_OS03G50450-cb001. Moreover, the “thermal shift delta Tm” value with LOC_OS03G50810-cb003 was found to be 0.22 °C; in the experiment on LOC_OS04G35114-cb001, 0.79 °C; in the experiment with LOC_OS04G38480-cb003 it was 0.31 °C; in the experiment with LOC_OS04G41100-cb001, 0.29 °C.

Turning to `C=C(C)[C@@H]1CC[C@]2(C)CC[C@]3(C)[C@H](CC[C@@H]4[C@@]5(C)CC[C@H](O)C(C)(C)[C@@H]5CC[C@]43C)[C@@H]12` [Lupeol], the “thermal shift delta Tm” value in the experiment on LOC_OS02G45750-cb003 was found to be 1.07 °C; in the experiment on LOC_OS02G54510-cb004, 0.49 °C; with LOC_OS03G04050-cb001, 0.67 °C; with LOC_OS03G12390-cb001 it was 0.01 °C; with LOC_OS03G27990-cb004, 0.18 °C; with LOC_OS03G50450-cb001 it was 0.36 °C. Also, the “thermal shift delta Tm” value in the experiment with LOC_OS03G50810-cb003 came out at 0.4 °C; in the experiment on LOC_OS04G35114-cb001, 1.24 °C; in the experiment with LOC_OS04G38480-cb003, 3.02 °C; with LOC_OS04G41100-cb001, 0.47 °C.

With `CN1CC[C@H](c2c(O)cc(O)c3c(=O)cc(-c4ccccc4Cl)oc23)[C@H](O)C1` [Flavopiridol HCl], the “thermal shift delta Tm” value in the experiment on LOC_OS02G45750-cb003 was 1.65 °C; in the experiment on LOC_OS02G54510-cb004, 0.99 °C; with LOC_OS03G04050-cb001, 0.18 °C; with LOC_OS03G12390-cb001, 2.02 °C; in the experiment on LOC_OS03G27990-cb004, 1.25 °C; with LOC_OS03G50450-cb001 it was 0.4 °C. The “thermal shift delta Tm” value with LOC_OS03G50810-cb003 was determined as 0.81 °C; in the experiment on LOC_OS04G35114-cb001 it was 1.99 °C; in the experiment with LOC_OS04G38480-cb003, 1.82 °C; in the experiment with LOC_OS04G41100-cb001 it was 0.56 °C.
